Bioassay records (PubChem BioAssay)
G9a block: inhibitors of human histone lysine methyltransferase G9a | G9a H3K9 monomethylation, AlphaScreen, 2 h | Potency, µM (highest dose often 102 µM), actives largely listed as inhibitors | 8.8% of 350,000 active; note: nearly all actives have a fitted effect of over 75% in size
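Compounds were preincubated with 20 nM G9a for 15 min, after which biotinylated H3K9 peptide (500 nM) and SAM (20 uM) started a 2 h room-temperature reaction. Monomethylated product was quantified by antibody-based AlphaScreen chemiluminescence.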
HP1b binding inh: blocks HP1-beta chromodomain binding to methylated histone tails; P83916; AlphaScreen HP1-beta / biotin-H3K9me3 peptide binding; Potency, µM (series often up to 114 µM), actives largely listed as inhibitors; 0.56% of 390,000 active; note: nearly all actives have a fitted effect of over 70% in size
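HP1-beta protein (50 nM final) preincubated 30 min at room temperature with biotinylated H3(1-18)K9me3 peptide (50 nM) in PBS pH 7.4, 0.01% Tween-20, then compound added for 30 min. AlphaScreen streptavidin donor/nickel chelate acceptor beads (10 ug/mL final), 30 min dark, luminescence read.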
JMJD2A Tudor: inhibitors of human JMJD2A Tudor domain; O75164; AlphaScreen JMJD2A-Tudor / H3K4me3 peptide binding; Potency, µM (highest dose often 114 µM), actives largely listed as inhibitors; 4.4% of 390,000 active; note: nearly all actives have a fitted effect of over 50% in size
BAZ2B block: inhibitors of human BAZ2B bromodomain | 4.4% of 360,000 active | Potency, µM (highest dose often 114 µM), usual class: inhibitors | Q9UIF8 | AlphaScreen BAZ2B-H3K14Ac peptide displacement; note: nearly all actives have a fitted effect of over 60% in size
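Inhibition is scored as reduced AlphaScreen emission. The BAZ2B/b-H3(5-23)K14Ac complex (50 nM each) in PBS pH 7.4, 0.01% Tween-20 meets compound (up to 110 uM) for 30 min at RT before bead addition.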
L3MBTL1 block: blocks human L3MBTL1. AID 485360. 0.66% of 230,000 active. Q9Y468. AlphaScreen L3MBTL1–H3K9me1 peptide binding. Potency, µM (highest dose often 57.1 µM), hits mostly inhibitors; note: nearly all actives have a fitted effect of over 60% in size
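AlphaScreen assay: L3MBTL1 (50 nM final) was preincubated 30 min at room temperature with biotinylated H3(1-15)K9me1 peptide (75 nM final), then 30 min with library compounds; streptavidin donor and nickel chelate acceptor beads (10 ug/mL final) added, 30 min dark.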
Sfp PPTase inh: Sfp phosphopantetheinyl transferase inhibition. Q9F4F7. Biochemical Sfp PPTase activity, qHTS. Potency, µM, hits mostly inhibitors. 3.5% of 310,000 active. AID 1490;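 note: the enzyme is Sfp with the accession as filed and its product quenches rhodamine fluorescence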
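Step 1, compound plus 15 nM Sfp-PPTase, 15 min, room temperature. Step 2, add rhodamine-CoA (5 uM) and BHQ-2-YbbR (12.5 uM). Step 3, read 525/598 nm fluorescence at 0 and 30 min.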
Large screens that a line does not name were inactive; ! = not active in a repeat. Sampled rows, rich in hits. Any-hit rate of the full collection: about 12%. Calls come from the whole dose curve; as a rule, active = well fitted curve in the direction sought with a large enough effect; inconclusive = small, poorly fitted or top-dose-only effect, or another doubt; inactive = no such curve, though single readings can be large; an effect the other way counts as inactive or inconclusive.

Cc1ccc(S(=O)(=O)N2CCCCC2)cc1NC(=O)CN1CC=C(c2ccccc2)CC1	none
Nn1c(Cc2cccc3ccccc23)n[nH]c1=S	G9a block 3.5µM, HP1b binding inh inconclusive, JMJD2A Tudor 10µM, Sfp PPTase inh 7.1µM
O=C(N/N=C/c1c(O)n(CCc2ccccc2)c(=O)[nH]c1=O)c1ccncc1	G9a block 20µM, BAZ2B block 56µM
CCCCCCC(=O)O[C@H]1CC[C@H]2[C@@H]3CCC4CC(=O)C=C(C)[C@]4(C)[C@H]3CC[C@]12C (some centres not stated)	none (no result: HP1b binding inh, JMJD2A Tudor, BAZ2B block, L3MBTL1 block)
CC(CO)(CO)N=Cc1c(O)n(-c2cccc3ccccc23)c(=O)[nH]c1=O	none (no result: L3MBTL1 block)
CCOC(=O)c1ncc2[nH]c3ccc(OCc4ccccc4)cc3c2c1COC	none (no result: HP1b binding inh, JMJD2A Tudor, BAZ2B block, L3MBTL1 block)
CCCCn1c(O)c(C(C)=NCc2ccc3c(c2)OCO3)c(=O)[nH]c1=O	JMJD2A Tudor 89µM (no result: G9a block)
CC(C)c1cccc(O)c(=O)c1	G9a block 11µM!, BAZ2B block 56µM, Sfp PPTase inh 56µM!
COc1ccc2c3c([nH]c2c1)C(C)=NCC3	G9a block inconclusive
CC1=NCCc2c1[nH]c1cc(O)ccc21	G9a block 1.4µM!, Sfp PPTase inh 79µM!
CC(C)(C)P(=O)(N1CCOCC1)N1CCOCC1	none
CCn1c(O)c(C(=O)CC2NCCc3ccccc32)c(=O)n(CC)c1=S (configuration not stated)	G9a block inconclusive, BAZ2B block inconclusive, Sfp PPTase inh 45µM
O=C1NS(=O)c2cc([N+](=O)[O-])cc([N+](=O)[O-])c21 (configuration not stated)	BAZ2B block inconclusive, Sfp PPTase inh 18µM (no result: G9a block)
CCCCC/C=C\C/C=C\CCCCCCCC(=O)NCCCC(=O)O	none (no result: G9a block, HP1b binding inh, JMJD2A Tudor, BAZ2B block, L3MBTL1 block)
S=C(S)N1CCCC1	G9a block 0.71µM, Sfp PPTase inh 5.6µM
C=C1[C@@H](C)[C@H]2[C@H](Cc3ccccc3)NC(=O)[C@]23[C@H](OC(C)=O)/C=C/[C@](C)(O)C(=O)[C@@H](C)C/C=C/[C@H]3[C@@H]1O	none (no result: HP1b binding inh, JMJD2A Tudor, BAZ2B block, L3MBTL1 block)
CCCC[N+]12CCC(CC1)C(=C(c1ccccc1)c1ccccc1)C2	G9a block 10µM, HP1b binding inh inconclusive, JMJD2A Tudor inconclusive, BAZ2B block 50µM
CC(=NNC(=S)N1CC2CCC(CC2)C1)c1nccs1	HP1b binding inh inconclusive, JMJD2A Tudor 20µM (no result: G9a block, BAZ2B block, L3MBTL1 block, Sfp PPTase inh)
O=C(N/N=C/c1c(O)n(CCc2ccc(F)cc2)c(=O)[nH]c1=O)c1ccncc1	JMJD2A Tudor inconclusive, BAZ2B block 50µM (no result: L3MBTL1 block)
CCCCn1c(O)c(C=NCc2ccc3c(c2)OCO3)c(=O)[nH]c1=O	Sfp PPTase inh 50µM
Cc1ccc(-n2c(O)c(/C=N/NC(=O)c3ccncc3)c(=O)[nH]c2=O)cc1C	G9a block inconclusive, JMJD2A Tudor 56µM, BAZ2B block 50µM
O=C(N/N=C/c1c(O)n(-c2cccc3ccccc23)c(=O)[nH]c1=O)c1ccncc1	JMJD2A Tudor 50µM, BAZ2B block 79µM, L3MBTL1 block inconclusive
CCC[N+]12CCC(CC1)C(=C(c1ccccc1)c1ccccc1)C2	none
COc1ccccc1CNCC(=O)Nc1cc(S(=O)(=O)N2CCCCC2)ccc1C	HP1b binding inh inconclusive, JMJD2A Tudor 1.8µM (no result: G9a block, BAZ2B block, Sfp PPTase inh)
NCC(O)c1cccc(O)c1 (configuration not stated)	none (no result: HP1b binding inh, JMJD2A Tudor, BAZ2B block, L3MBTL1 block)
C[S+](CC[C@H](N)C(=O)O)C[C@H]1O[C@@H](n2cnc3c(N)ncnc32)[C@H](O)[C@@H]1O (some centres not stated)	G9a block 3.5µM, JMJD2A Tudor 13µM, Sfp PPTase inh inconclusive
O=C(N/N=C/c1c(O)n(CCc2ccccc2)c(=O)[nH]c1=O)c1ccccc1O	G9a block 71µM, JMJD2A Tudor inconclusive (no result: L3MBTL1 block)
CCN(CC)Cc1c[nH]c2ccccc12	G9a block inconclusive, BAZ2B block inconclusive
O=P(/C(=N/O)N1CCOCC1)(N1CCOCC1)N1CCOCC1	G9a block 14µM
c1ccc2c(c1)OC[C@@H](C1=NCCN1)O2	none (no result: HP1b binding inh, JMJD2A Tudor, BAZ2B block, L3MBTL1 block)
COc1ccc(Cn2c(O)c(/C=N/NC(=O)c3ccncc3)c(=O)[nH]c2=O)cc1	G9a block inconclusive, JMJD2A Tudor inconclusive, BAZ2B block inconclusive
CN(CCc1ccccc1)Cc1c[nH]c2ccccc12	G9a block 3.2µM, JMJD2A Tudor inconclusive, BAZ2B block inconclusive
